The panel holds about 83,000 compounds, 20% with a hit somewhere; the sample as a whole holds those more often.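 Activity criterion: percent growth below 10, measured after cells in 96-well plates were exposed to a single compound concentration for 48 hours.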 Values without a mark were called inactive. Activity calls are given as the source filed them.
Tests used:
Experiment in all cases: NCI-60 one-dose screen, 48 h (100 = growth as untreated, 0 = no growth, -100 = all killed)
Conditions in all cases: 10 µM unless noted
NCI-H23 lung = tested on: NCI-H23 lung
NCI-H226 lung = tested on: NCI-H226 lung
NCI-H322M lung = tested on: NCI-H322M lung
HOP-62 NSCLC = tested on: HOP-62 NSCLC
NCI-H460 lung = tested on: NCI-H460 lung
HOP-92 NSCLC = tested on: HOP-92 NSCLC
786-0 renal = tested on: 786-0 renal
COLO 205 colon = tested on: COLO 205 colon
DU-145 prostate = tested on: DU-145 prostate
K-562 leukemia = tested on: K-562 leukemia
MALME-3M melanoma = tested on: MALME-3M melanoma
MDA-MB-231 breast = tested on: MDA-MB-231 breast
SF-268 CNS = tested on: SF-268 CNS
SF-539 CNS = tested on: SF-539 CNS
M14 melanoma = tested on: M14 melanoma
A549/ATCC NSCLC = tested on: A549/ATCC NSCLC
RXF 393 renal = tested on: RXF 393 renal
SF-295 CNS = tested on: SF-295 CNS
UACC-257 melanoma = tested on: UACC-257 melanoma

Row | SMILES | growth (NCI-H23 lung) | growth (NCI-H226 lung) | growth (NCI-H322M lung) | growth (HOP-62 NSCLC) | growth (NCI-H460 lung) | growth (HOP-92 NSCLC) | growth (786-0 renal) | growth (COLO 205 colon) | growth (DU-145 prostate) | growth (K-562 leukemia) | growth (MALME-3M melanoma) | growth (MDA-MB-231 breast) | growth (SF-268 CNS) | growth (SF-539 CNS) | growth (M14 melanoma) | growth (A549/ATCC NSCLC) [%] | growth (RXF 393 renal) | growth (SF-295 CNS) | growth (UACC-257 melanoma)
1 | COc1ccc(-n2nc(C(=O)Nc3ccc(F)cc3)nc2-c2cc(OC)c(OC)c(OC)c2)cc1 | 92.7% | 79.3% | 78.5% | 87.8% | 98.4% | 91.2% | 83.6% | 102% | 111% | 83.7% | 96.2% | 93.9% | 102% | 88.3% | 110% |  |  |  | 
2 | O=C(CCCN1CCC(O)(c2ccc(Br)cc2)CC1)c1ccc(F)cc1 | 68.3% | 99.5% | 81.8% | 64.3% | 76.8% | 98.9% | 69% |  |  |  | 86.8% | 40.7% | 83.4% | 77.8% | 18.6% | 73.5 | 49.8% | 54.7% | -21.9% (active)
3 | COc1cc(OC)c(C(=O)/C=C/c2cccc(OC(C)=O)c2)cc1CC=C(C)C | 72.2% | 69.6% | 98.9% | 114% | 89.4% | 56.5% | 91.4% | 111% | 69.2% | 16.5% | 122% | 77.6% | 70.4% | 90.6% | 87.6% |  |  | 97.7% | 
4 | CCS(=O)(=O)Nc1cccc(Nc2c3cccc(C)c3nc3c(C)cccc23)c1OC | 11.1% | -6.89% (active) | 49.1% | 8.84% (active) | 3.23% (active) | -11.8% (active) | -42.1% (active) | 27.1% | 2.74% (active) | 8.19% (active) | 21.5% | 59.9% | 20.4% | -41.3% (active) | 17.2% |  | 34.6% | -7.84% (active) | 
5 | FC(F)(F)c1cc(-c2nnc3n2N=C(Cl)CS3)cc(C(F)(F)F)c1 | 93% | 99.8% | 111% | 98.5% | 107% | 102% | 93.5% | 96.5% | 112% | 83.4% | 99% | 112% | 115% | 109% | 84.6% |  |  |  | 
6 | CCCCCc1c(C)[nH]c(/C=C2\N=C(c3ccc[nH]3)C=C2Oc2ccc(OC)cc2)c1C | -67.1% [100 µM] (active) | -15.7% [100 µM] (active) | -6.72% [100 µM] (active) | -54.5% [100 µM] (active) | -46.1% [100 µM] (active) | -12.6% [100 µM] (active) | -92.2% [100 µM] (active) | -83.9% [100 µM] (active) | -59.2% [100 µM] (active) | -14.6% [100 µM] (active) | -75.4% [100 µM] (active) | -71.2% [100 µM] (active) | -83.5% [100 µM] (active) |  | -94.7% [100 µM] (active) |  | -68.3% [100 µM] (active) | -82.1% [100 µM] (active) | 
7 | O=C(c1ccc(OCCN2CCCCC2)cc1)c1c(-c2ccc(O)cc2)sc2cc(O)ccc12 | 82.5% | 92.3% | 114% | 89.2% | 93.5% | 66.7% | 74.7% |  |  |  | 99.4% | 72.2% | 84.3% | 98.6% | 93.3% | 91.6 | 70.2% | 106% | 92.8%
8 | N#Cc1ccc(-c2ccc(-c3cccs3)o2)cc1F | 76.9% | 81.8% | 83.3% | 35.7% | 88.1% | 50.5% | 67.2% | 86.2% | 88.1% | 83.7% | 86.6% | 82.2% | 70.7% | 78.1% | 87.7% |  | 77.2% | 75.5% | 
9 | COc1ccc(/C=C/c2nc(NCCCN(C)C)c3ccccc3n2)cc1 | 73.6% | 103% | 82.7% | 83.9% | 33.2% | 0.889% (active) | 78% | 85.9% | 96.5% | -75.3% (active) | 25.9% | 18.7% | 55% | 47.5% |  | 91.2 |  | 65.8% | 97.3%
10 | CCN(C(=O)CCl)C(C)(C)C(SSSC(c1ccc(Cl)cc1)C(C)(C)N(CC)C(=O)CCl)c1ccc(Cl)cc1 (stereo unspecified) | 93.6% | 104% | 87.7% | 86.6% | 81.1% | 47% | 79.7% | 56.8% | 85.5% | 0.579% (active) | 28.9% | 73.7% | 91.1% | 87.7% | -15.9% (active) |  | 48.6% | 89.5% | 
11 | NNc1ccc(S(N)(=O)=O)cc1 | 90.7% | 93.7% | 110% | 91.2% | 107% | 85.3% | 103% | 105% | 121% | 109% | 104% |  | 108% | 98.6% | 101% |  | 105% | 105% | 
12 | O=C1OC(/C=C/c2ccccc2)=NC/1=C/c1ccccc1[N+](=O)[O-] | 106% | 93.3% | 84.6% | 91.4% | 103% | 81.2% | 97.6% | 98% | 105% | 106% | 96.9% | 99% | 99.7% | 89.8% | 99.6% |  | 116% | 97.4% | 
13 | O=[N+]([O-])c1ccc(Sc2nc(Cl)nc(NC3CCCC3)n2)cc1 | -70.2% [100 µM] (active) | -44.4% [100 µM] (active) | -92.2% [100 µM] (active) | -78.9% [100 µM] (active) | -51.1% [100 µM] (active) | -74.7% [100 µM] (active) | -83.5% [100 µM] (active) | -61.5% [100 µM] (active) | -100% [100 µM] (active) | -32.1% [100 µM] (active) | -80.9% [100 µM] (active) | -90.3% [100 µM] (active) | -93% [100 µM] (active) |  | -94.6% [100 µM] (active) |  | -75.4% [100 µM] (active) | -93.9% [100 µM] (active) | 
14 | O=C(CC(=O)c1ccccc1F)Nc1ccc([N+](=O)[O-])cc1 | 105% | 86.2% | 91.5% | 114% | 104% | 79.6% | 101% | 105% | 119% | 91.9% | 93.6% | 103% | 105% | 93.2% | 100% |  | 103% | 98% | 
15 | CCOC(=O)C(CCCCC(NC(C)=O)(C(=O)OCC)C(=O)OCC)(NC(C)=O)C(=O)OCC | 103% | 105% | 105% | 102% | 103% | 94.9% | 99.4% | 107% | 113% | 108% | 108% | 111% | 100% | 109% | 105% |  | 102% | 99.3% | 
16 | N=C(N)c1ccc(-c2ccc(-c3ccco3)o2)cc1F | 56.2% | 67.4% | -10.4% (active) | 32.2% | 0.478% (active) | -20% (active) | 4.8% (active) | -93.4% (active) | 31.3% | 1.49% (active) | -68.2% (active) | 9.14% (active) | 19.8% | 8.28% (active) | -65.9% (active) |  | 34.1% | -27% (active) | 
17 | Cc1cccc2nc3ccccc3c(Nc3ccc(NS(C)(=O)=O)cc3)c12 | 57.8% | 5.12% (active) | 92.8% | 35.2% | 10.1% | -3.43% (active) | 38.2% | 51.1% | 23.1% | 35.1% | 40.4% | 72.9% | 57.9% | 39.6% | 70.7% |  | 55.4% | 21.6% | 
18 | Cc1cc2nc(CN)[nH]c2cc1C | 103% | 105% | 107% | 98.9% | 103% | 84% | 97.4% | 104% | 106% | 102% | 104% | 117% | 106% | 106% | 99.9% |  | 107% | 98.1% | 

Reference: PubChem BioAssay (NCI)
